Glioma ERSR ind = induces the endoplasmic reticulum stress response in human glioma cells; U87-MG GRP78 promoter luciferase reporter, 16 h; Potency, µM, for inactives: at the highest dose activation, hits mostly activators; hit rate 0.02% among 420,000; AID 602332; active = well fitted activation curve with a large enough effect; note: potency is the fitted concentration of half-maximal effect; series mostly up to about 76 µM; % of control where 0% means no effect; nearly all actives have a fitted effect of over 35% in size
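Stably transfected U87-MG glioma cells carrying a GRP78-based luciferase sensor; 16 h compound incubation. Luminescence end-point read 10 min after Bright-Glo addition at room temperature.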
D1 antagonist = antagonists of human D1 dopamine receptor. HEK293 TREx D1 cells, calcium flux, dopamine EC80; hits give low values. AID 504652. P21728. activity change, negative = inhibition, % at 10 µM. hit rate 3.2% among 360,000; in the data active = activity change below about -30%; note: % is set by controls: 0 for no effect and ±100 for the full control effect
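Compound effects on dopamine-evoked calcium signalling were measured in tetracycline-induced HEK293 Trex D1 cells. Dopamine at EC80 followed a 180 s compound pre-read, and fluorescence was tracked kinetically for 180 s more.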
D1 agonist = human D1 receptor agonism. P21728. hit rate 1% among 360,000. HEK293 T-REx D1 cells, calcium flux, agonist mode. AID 504660. activation, % at 2 µM; note: 0% is about no effect
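Agonism was scored from calcium flux recorded over 180 s (1 read/s) after pintool compound addition, following a 10-cycle baseline. Cells were inducible force-coupled HEK293 TREx D1, plated overnight at 30 C and loaded with no-wash calcium dye.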
TRHR agonist = agonists of human TRH receptor. P34981. TRHR cells, calcium flux fluo-8, FDSS agonist mode. activation, % at 2 µM. hit rate 0.18% among 360,000. AID 493084; note: 0% is about no effect
Target sequence (P34981 whole entry, looked up): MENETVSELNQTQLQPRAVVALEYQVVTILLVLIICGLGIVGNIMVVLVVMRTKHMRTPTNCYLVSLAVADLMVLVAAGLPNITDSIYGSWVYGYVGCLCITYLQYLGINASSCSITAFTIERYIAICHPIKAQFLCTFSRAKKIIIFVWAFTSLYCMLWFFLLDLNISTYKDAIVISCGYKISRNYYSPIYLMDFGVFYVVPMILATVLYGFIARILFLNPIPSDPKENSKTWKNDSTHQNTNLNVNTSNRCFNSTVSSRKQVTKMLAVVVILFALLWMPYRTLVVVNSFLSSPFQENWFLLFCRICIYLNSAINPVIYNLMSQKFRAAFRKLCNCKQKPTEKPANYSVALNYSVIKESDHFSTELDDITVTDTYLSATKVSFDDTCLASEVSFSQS
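Fluo-8-loaded TRHR cells; 10 s baseline, compound added, kinetic Ca2+ fluorescence read 1/s, agonist mode.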
D1 PAM = potentiators of human D1 dopamine receptor; hit rate 0.036% among 360,000; potentiation, % at 10 µM; HEK293 TREx D1 cells, calcium flux, dopamine EC20 potentiation; P21728; in the data active = potentiation above about 30%; note: 0% is about no effect
TRHR PAM = allosteric enhancers of human TRH receptor; P34981; TRHR cells, fluo-8 calcium fluorescence, EC20 TRH enhancement; enhancement, % at 2 µM; hit rate 0.66% among 360,000; AID 493056; in the data active = enhancement above about 30%; note: 0% is about no effect
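TRHR-expressing cells loaded with fluo-8 calcium dye were read kinetically (ex 480/em 530) during compound addition, then stimulated with an EC20 of TRH (10 nM final). Enhancement of the Gq-mediated intracellular calcium response was scored.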
* hit, by the source's call; / = not tested or not shown. Rows were chosen to be rich in hits. Some 4% of all compounds tested hit in one or more screens of this group. Cut-off read from the data, not from the text of the source, unless noted: active = activation above about 30%; inactive = the rest.

SMILES	Glioma ERSR ind	D1 antagonist	D1 agonist	TRHR agonist	D1 PAM	TRHR PAM
CCn1c(-c2ccc(S(=O)(=O)N3CCOCC3)cc2)csc1=Nc1ccc(C)c(Cl)c1	0%	-37*	1	0	-4	19
Cc1ccc(-c2ccc(SCC(=O)NCC3CCCO3)nn2)cc1 (stereo not given)	1%	-34*	3	-1	-2	0
CC(=O)c1ccc(Nc2cc(C)nc3c(C)cccc23)cc1	-1%	-31*	10	1	-3	-19
CC(=Nc1ccc(C)cc1)c1sc2ccccc2c1O	-2%	-22	61*	19	-8	-6
OCC(O)CN1CCCC1 (stereo not given)	-4%	-32*	3	0	0	1
COc1ccc(C(C)=O)cc1COC(=O)CNC(=O)c1ccc(Cl)cc1	-1%	-2	4	-2	-5	-8
Cc1cc(=O)[nH]c(SCC(=O)Nc2cccc(C(F)(F)F)c2)n1	-4%	-32*	2	0	0	-2
CC1(C)CC(C(=O)N2CCOc3ccc(CN4CCN(Cc5ccccn5)CC4)cc3C2)CCO1 (stereo not given)	-3%	/	/	/	/	/
CC(C)(C)c1ccc(C(=O)OC/C(O)=C(\C#N)c2nc3ccccc3s2)cc1	-5%	-75*	10	1	-10	-3
N#C/C(=C\c1ccc(O)cc1)C(=O)NCc1ccccc1	-1%	-19	15	0	0	-8
CC(C)C(=O)OC/C(O)=C(\C#N)c1nc2ccccc2[nH]1	-1%	-25	2	2	-6	-5
Cc1onc(-c2ccccc2)c1C(=O)OCC(=O)Nc1ccccc1Cl	-4%	/	/	/	/	/
CC(O)c1nc2ccccc2n1CCOc1ccccc1 (stereo not given)	-3%	-46*	43*	-1	1	15
Cn1cnnc1Sc1ccc(CN2CCOc3ccc(C4=Cc5ccccc5CC4)cc3C2)o1	-5%	/	/	/	/	/
O=C(Nc1ccc(Cl)c(Cl)c1)C1CCN(C(=O)c2ccco2)CC1	-1%	2	41*	0	-18	-10
O=C(NCc1ccc(Cl)c(Cl)c1)c1ccco1	6%	-11	2	0	-8	-1
Cc1cc(NC(=O)CSc2nnc(-c3ccccc3Cl)o2)no1	0%	-6	1	0	-8	34*
CC(C)c1ccc(NC(=O)Nc2nc(C(N)COCc3ccccc3)cs2)cc1 (stereo not given)	-13%	/	/	/	/	/
CCOc1cccc2sc(N(CCN(CC)CC)C(=O)c3ccco3)nc12	-4%	10	8	0	-2	-2
Cc1n[nH]c(C)c1CCc1nc2c3ccccc3nc(SCC(N)=O)n2n1	-3%	13	2	0	6	33*
Cn1nnnc1Sc1ncnc2scc(-c3ccc(N)cc3)c12	/	-4	3	-1	7	9
O=C(CC1NCCNC1=O)Nc1ccccc1F (stereo not given)	0%	2	0	3	-2	5
C=CCc1cccc(C2NC(C(=O)O)CCC2C)c1 (stereo not given)	-3%	/	/	/	/	/
CCOC(=O)N1CCC(N2C(=O)c3ccccc3C2Nc2ccccc2C)CC1 (stereo not given)	0%	-71*	-3	0	3	0
CN(c1ccc(OCC(=O)OCC(=O)Nc2ccc(F)cc2)cc1)S(=O)(=O)c1ccc(Cl)cc1	-3%	-56*	9	0	-5	-6
SMILES	Glioma ERSR ind	D1 antagonist	D1 agonist	TRHR agonist	D1 PAM	TRHR PAM
CCn1c(C)nc2cc(C(=O)OC(C(F)(F)C(F)F)C(F)(F)C(F)F)ccc21	5%	-37*	17	-1	-3	8
COc1ccc(/C=C2\SC(=S)N(c3cccnc3)C2=O)cc1	2%	8	5	0	3	-12
O=S(=O)(NCC(c1ccco1)N1CCN(c2ccc(F)cc2)CC1)c1ccc(F)cc1 (stereo not given)	-5%	-34*	0	0	-5	0
Cc1ccc(OCCNC(=O)c2cccc(Oc3ccc(C(F)(F)F)cc3[N+](=O)[O-])c2)cc1	-4%	-4	44*	2	-6	-9
CCn1c(N2CCN(C(=S)NCCc3ccccc3)CC2)nc2ccccc21	-3%	-36*	1	2	-9	-10
CCCC1=NN2C(=N)/C(=C\c3cc(C)n(Cc4ccccc4)c3C)C(=O)N=C2S1	-3%	-37*	150*	0	1	-1
C=C1C=C(C)n2ncc(C(=O)NCCCCCC)c2N1	5%	/	/	/	/	/
COC(=O)Cn1c(CN(C)Cc2ccccc2)nc2c1c(=O)n(C)c(=O)n2C	-1%	0	1	0	4	-4
O=C(Cc1ccccc1)N/N=C/c1ccc(-c2ccc([N+](=O)[O-])cc2)o1	-1%	-54*	5	5	-9	-1
COC(=O)C/C=C\[C@@H](C)[C@@H]1C=C[C@H](OC(C)=O)[C@H](COC(C)=O)O1	-2%	/	/	/	/	/
Cc1cccc(C(=O)N2CCC(Cc3ccccc3)CC2)c1[N+](=O)[O-]	-5%	-36*	1	0	-6	9
Cc1ccc(S(=O)(=O)NC(=O)C2(C)CCN2C(=O)Cc2cc(F)ccc2F)nc1 (stereo not given)	-1%	/	/	/	/	/
CNc1ncnc2sc(-c3ccccc3)cc12	3%	-38*	1	-1	-4	-5
Cc1c([S+](=O)([O-])N2CCN([S+](=O)([O-])c3c(F)cccc3F)CC2)sc2ccc(Cl)cc12	/	-31*	2	1	-1	1
CC(C)Cn1c(=O)c2ccccc2n2c(CCC(=O)NCc3ccc(Cl)cc3)nnc12	-3%	-1	1	0	-2	-1
CC(=O)N1CCC2(CC1)OC(=O)C(C)=C2C(=O)NCc1cccc(Cl)c1	-1%	9	2	0	0	-3
O=C(COc1ccc(Cl)cc1)N1CCN(c2ccc([N+](=O)[O-])c(N3CCCCC3)c2)CC1	-2%	-31*	3	0	-2	0
COc1ccc(NC(=O)CSc2nc3ccccc3nc2N2CCOCC2)cc1	-2%	-9	3	0	1	-5
CCN(CC)C(=O)c1cc(S(=O)(=O)N2CCCCC2)c[nH]1	-3%	-36*	8	1	-3	-1
Nc1nc(=S)c2n[nH]nc2[nH]1	-5%	/	/	/	/	/
O=C(c1cc2c(s1)-c1ccccc1OC2)N1CCN(c2ccccc2F)CC1	-3%	1	1	0	-1	3
CC1CCN(CCNC(=O)C2CCN(S(=O)(=O)c3cccc4nsnc34)CC2)CC1	6%	10	3	0	8	-1
Cc1ccn2c(-c3csc(NCc4ccco4)n3)c(C)nc2c1	-6%	-42*	8	0	-11	-2
CCCC(=O)N(c1ccc2oc(C)c(C(C)=O)c2c1)S(=O)(=O)c1ccc(C(=O)O)cc1	-1%	-42*	1	1	-8	-25

Screening results deposited in PubChem BioAssay by National Center for Advancing Translational Sciences (NCATS).
